Screening results deposited in PubChem BioAssay by National Center for Advancing Translational Sciences (NCATS).
Most compounds without a hit are left out; they make up all but 19% or so of the library.
TDP1 cell CPT: qHTS for Inhibitors of human tyrosyl-DNA phosphodiesterase 1 (TDP1): qHTS in cells in presence of CPT; chicken DT40 Tdp1-/-;hTDP1 cells + 20 nM CPT, ATP luminescence, 48 h; Potency, µM (highest dose often 46.2 µM), hits mostly inhibitors; AID 686979, 2013; 420,000 compounds, 12% hits; also: nearly all actives have a fitted effect of over 55% in size
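Chicken DT40 Tdp1-/- cells stably complemented with human TDP1 were seeded at 400 cells/well in medium containing 20 nM camptothecin, exposed to pin-transferred compounds, and grown at 37 °C for at least 48 hr. Viability was read as ATP luminescence.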
Giardia killer: Small Molecules that selectively kill Giardia lamblia: qHTS; AID 540267, 2011; 340,000 compounds, 0.15% hits; Giardia lamblia trophozoite viability; activity change, % at 7.66 µM, hits read low; in the data active = activity change below about -80%; inconclusive = between about -30% and that limit;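 also: parasites exposed to compound for two days anaerobically before the ATP read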
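Trophozoites 100 cells/well + cpd; 48 hrs, 37 deg C, anaerobic. ATPLite 1-Step added, 15-30 min RT, luminescence read (ATP-based viability).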
IL1B secr inh: qHTS for Inhibitors of Inflammasome Signaling: IL-1-beta AlphaLISA Primary Screen | THP-1 LPS/ATP IL-1B secretion, AlphaLISA, 16 h; hits give low values | activity change, % at 57.5 µM | 360,000 compounds, 4.7% hits | AID 743279, 2014; in the data active = activity change below about -50%; inconclusive = mostly about -30% to -49%
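THP-1 cells pretreated 1 hr with compounds (up to 57.5 uM final), then stimulated with LPS (250 ng/mL final) plus ATP (1.25 mM final); secreted IL-1B measured by AlphaLISA after 16 hr, decreased signal indicating inhibition.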
TDP1 inh: qHTS Assay for Inhibitors of Tyrosyl-DNA Phosphodiesterase (TDP1) | recombinant TDP1, AlphaScreen DNA substrate cleavage | 350,000 compounds, 0.28% hits | Tyrosyl-DNA phosphodiesterase 1 (Homo sapiens), Q9NUW8 | Potency, µM (highest dose often 130 µM), actives largely listed as inhibitors; also: nearly all actives have a fitted effect of over 40% in size
Target sequence (Q9NUW8 whole entry, looked up): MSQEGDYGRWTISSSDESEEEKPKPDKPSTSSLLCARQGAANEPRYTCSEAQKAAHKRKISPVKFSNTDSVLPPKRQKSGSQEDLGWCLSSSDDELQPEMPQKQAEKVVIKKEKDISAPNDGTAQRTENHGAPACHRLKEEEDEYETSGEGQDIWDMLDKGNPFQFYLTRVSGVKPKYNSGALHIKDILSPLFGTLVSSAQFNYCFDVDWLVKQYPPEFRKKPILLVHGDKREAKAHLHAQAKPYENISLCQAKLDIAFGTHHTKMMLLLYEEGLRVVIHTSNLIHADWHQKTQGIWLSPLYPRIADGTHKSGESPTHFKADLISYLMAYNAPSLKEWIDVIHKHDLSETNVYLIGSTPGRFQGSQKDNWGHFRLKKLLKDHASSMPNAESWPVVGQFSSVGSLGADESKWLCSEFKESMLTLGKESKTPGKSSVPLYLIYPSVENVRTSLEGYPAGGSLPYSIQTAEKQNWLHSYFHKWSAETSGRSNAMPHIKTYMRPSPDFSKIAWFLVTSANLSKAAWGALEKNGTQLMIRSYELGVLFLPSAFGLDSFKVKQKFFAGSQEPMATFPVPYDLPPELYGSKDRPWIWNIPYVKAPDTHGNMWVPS
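Enzyme-compound mixtures sat 15 min at room temperature, followed by a 5 min reaction with 15 nM final substrate and 10 min with AlphaScreen beads. Recombinant human Tdp1 was used at 1 nM final.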
ELG1 DNA repair: qHTS screen for small molecules that inhibit ELG1-dependent DNA repair in human embryonic kidney (HEK293T) cells expressing luciferase-tagged ELG1 | Potency, µM (doses to about 46.1 µM), most hits filed as inhibitors | HEK293T ELG1-luciferase reporter, luminescence, 16 h; DNA damage induced by 5-fluorouridine | 330,000 compounds, 2.3% hits; also: nearly all actives have a fitted effect of over 55% in size
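DMSO vehicle served as the neutral condition. Each well held 2,000 cells given 5-fluorouridine plus compound; after 16 hr at 37 °C/5% CO2, ONE-Glo was added and luciferase measured 30 min later.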
DT40 TDP1 no CPT: qHTS for Inhibitors of human tyrosyl-DNA phosphodiesterase 1 (TDP1): qHTS in cells in absence of CPT; DT40 Tdp1-/- hTDP1 cells, no CPT, ATP luminescence, 48 h; Potency, µM (top dose mostly 46.2 µM), hits mostly inhibitors; 420,000 compounds, 15% hits; AID 686978, 2013; also: nearly all actives have a fitted effect of over 55% in size
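Readout: luminescence from CellTiter-Glo after 30 min in the dark at RT. Cells: DT40 Tdp1-/- with stable hTDP1, 400/well. Exposure: compounds alone, ≥48 hr, 37 °C.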
Large screens that a line does not name were inactive. Unless noted, calls follow the shape of the dose curve; as a rule, active = well fitted curve in the direction sought with a large enough effect; inconclusive = small, poorly fitted or top-dose-only effect, or another doubt; inactive = no such curve, though single readings can be large; an effect the other way counts as inactive or inconclusive.

CCN(CC)CCCn1c2c(c(SCC(=O)Nc3nc(C)cs3)nc1=O)CCC2	none
CCOC(=O)C1(O)CC(C)=NN1C(=O)c1cccc(Cl)c1 (stereo unspecified)	none
C=C(C)CSc1cc(C)c(C#N)c2nc3ccccc3n12	TDP1 cell CPT 20.6µM, ELG1 DNA repair inconclusive, DT40 TDP1 no CPT 9.2µM
CN1CCN(C(=O)c2cc3c(c(-c4cccc(-c5cccnc5)c4)n2)[C@H](CCO)N(C(=O)CC2CC2)C3)CC1	none (no result: Giardia killer, TDP1 inh, ELG1 DNA repair)
CCOC(=O)N1CCN(C(=O)c2ccc(CNS(=O)(=O)c3ccc(OC)cc3)cc2)CC1	ELG1 DNA repair inconclusive
COc1ccc(C(=O)NCC(=O)OCc2c(Cl)cccc2Cl)cc1OC	TDP1 cell CPT inconclusive, DT40 TDP1 no CPT 14.6µM
COc1ccc(NC(=O)COC(=O)c2cccn2C)cc1S(=O)(=O)N1CCCCC1	ELG1 DNA repair inconclusive, DT40 TDP1 no CPT inconclusive
Cc1cc(C(=O)Nc2c(C)n(C)n(-c3ccccc3)c2=O)c2ccccc2n1	none
CC1c2[nH]c3ccccc3c2C[C@H]2C(=O)N(CCCN(C)C)CC(=O)N12 (stereo partly specified)	ELG1 DNA repair inconclusive (no result: TDP1 inh)
COc1ccc(Cc2nc3c4c(ncn3n2)Oc2ccc3ccccc3c2C4c2ccc(OC)c(OC)c2)cc1 (stereo unspecified)	ELG1 DNA repair inconclusive
O=c1[nH]c(/C(=N\O)c2ccccc2)no1	TDP1 cell CPT inconclusive, ELG1 DNA repair inconclusive, DT40 TDP1 no CPT 15µM
Cc1cc(Cl)c2oc(C(=O)N3CCN(c4ccncc4)CC3)c(C)c2c1	TDP1 cell CPT 21µM, IL1B secr inh -88, DT40 TDP1 no CPT 13µM (no result: TDP1 inh, ELG1 DNA repair)
COc1ccc([N+](=O)[O-])cc1C(=O)NC1CCN(Cc2ccccc2)CC1	IL1B secr inh inconclusive (no result: TDP1 inh, ELG1 DNA repair)
O=C1C(=O)N(c2nccs2)C(c2ccccc2F)/C1=C(\O)c1ccc2c(c1)OCCO2 (stereo unspecified)	TDP1 cell CPT inconclusive, ELG1 DNA repair inconclusive, DT40 TDP1 no CPT 16.4µM
NC(=O)C1(N2CCCCC2)CCN(C(=S)Nc2cccc(Cl)c2)CC1	none
CCNc1nc(NC(C)CC)nc(Oc2ccc(OCC)nn2)n1 (stereo unspecified)	TDP1 cell CPT 10.3µM, ELG1 DNA repair inconclusive, DT40 TDP1 no CPT 9.2µM
COc1ccc(CNC(=O)COC(=O)c2cc(S(=O)(=O)N3CCOCC3)ccc2O)cc1OC	none
Cc1cccc(N2C(=O)CC(Sc3nccc(C)n3)C2=O)c1 (stereo unspecified)	TDP1 cell CPT inconclusive (no result: TDP1 inh)
CC1CN(C(=O)CCC(=O)NCCCN2CCN(Cc3ccccc3)CC2)c2cc(Cl)ccc2O1 (stereo unspecified)	TDP1 cell CPT 21µM, DT40 TDP1 no CPT inconclusive
CNc1ncnc2c1ncn2[C@H]1CN(Cc2cccc3ccccc23)C[C@@H](CO)O1	TDP1 cell CPT 23.1µM, DT40 TDP1 no CPT inconclusive (no result: Giardia killer, TDP1 inh, ELG1 DNA repair)
O=C(N/N=C/c1ccccn1)c1ccc(Cl)cc1	TDP1 cell CPT 11.6µM, IL1B secr inh -101.5, ELG1 DNA repair inconclusive, DT40 TDP1 no CPT 11.6µM
CCOc1ccc(-n2c(=O)c3c(C)c(C)sc3n(CC(=O)N3CCC(C)CC3)c2=O)cc1	TDP1 cell CPT inconclusive, DT40 TDP1 no CPT 21µM (no result: Giardia killer, IL1B secr inh, ELG1 DNA repair)
Cc1cccc(N2C(=O)CC(Sc3ncn[nH]3)C2=O)c1 (stereo unspecified)	TDP1 cell CPT 1.8µM, TDP1 inh inconclusive, DT40 TDP1 no CPT 1.8µM
CCOc1ccccc1CNC(=O)C1CCN(C(=O)N2CCOc3ccc(Cl)cc32)CC1	TDP1 cell CPT inconclusive, DT40 TDP1 no CPT inconclusive (no result: Giardia killer, IL1B secr inh, ELG1 DNA repair)
COCCNc1ncnc2c1ncn2[C@H]1CN(Cc2ccc(-c3ccccc3)cc2)C[C@@H](CO)O1	TDP1 cell CPT 18µM, DT40 TDP1 no CPT 21µM (no result: Giardia killer, TDP1 inh, ELG1 DNA repair)
COc1ccc(C2c3c(nc(C)[nH]c3=O)Oc3ccc4ccccc4c32)cc1OC (stereo unspecified)	none (no result: TDP1 cell CPT, Giardia killer, IL1B secr inh, ELG1 DNA repair, DT40 TDP1 no CPT)
Cn1cccc1C(=O)C(=O)Nc1ccc(F)c(F)c1	ELG1 DNA repair inconclusive
